From PubChem BioAssay AID614 (Sanford-Burnham Center for Chemical Genomics, 2007)
Screen size: about 21,000 compounds; fewer than 10 were called active.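 Rule for the calls: active = inhibition above 50% at the 20 µM single-dose screen; inactive = the rest.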 A selection follows.

Molecular target: Alkaline phosphatase, tissue-nonspecific isozyme (Homo sapiens) (UniProt P05186)
Experiment: human TNAP enzyme inhibitors, primary screen, biochemical, colorimetric, phosphate release readout (AID 614)
Conditions: purified TNAP, pNPP, malachite green phosphate absorbance; at 20 µM; hits give high values

Chain of Alkaline phosphatase, tissue-nonspecific isozyme (Homo sapiens) (P05186 whole entry, looked up): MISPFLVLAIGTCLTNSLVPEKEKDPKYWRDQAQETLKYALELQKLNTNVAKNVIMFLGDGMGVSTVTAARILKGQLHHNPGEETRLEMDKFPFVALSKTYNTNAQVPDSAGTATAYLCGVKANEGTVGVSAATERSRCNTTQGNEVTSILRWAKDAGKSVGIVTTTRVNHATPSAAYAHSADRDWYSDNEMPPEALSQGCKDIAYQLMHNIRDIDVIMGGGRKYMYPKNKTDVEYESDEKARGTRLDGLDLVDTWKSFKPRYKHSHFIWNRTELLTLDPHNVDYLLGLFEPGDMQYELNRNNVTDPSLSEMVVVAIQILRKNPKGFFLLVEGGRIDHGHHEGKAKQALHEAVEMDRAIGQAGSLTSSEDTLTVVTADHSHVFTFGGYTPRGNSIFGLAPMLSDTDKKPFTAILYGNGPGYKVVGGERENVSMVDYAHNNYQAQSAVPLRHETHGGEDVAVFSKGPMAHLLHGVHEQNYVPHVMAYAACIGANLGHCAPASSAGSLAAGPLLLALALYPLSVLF

inhibition, inactive:
CC1Cc2ccccc2N1C(=O)CSc1nc2ccccc2o1 (stereo unspecified) 14%, CCCn1c(SCC(N)=O)nnc1C(C)C 3.8%, COC(=O)CNC(=O)c1ccc2c(c1)S(=O)(=O)c1ccccc1C2=O 14.1%, O=C(Oc1ccccc1)c1ccc2nccnc2c1 8.8%, CC(Sc1nncs1)C(=O)NCc1ccc2c(c1)OCO2 (stereo unspecified) 18.9%, C=CCn1c(C2CC(=O)N(c3ccc(C)cc3)C2)nc2ccccc21 (stereo unspecified) 8.4%, c1ccc2c(CNn3cnnc3)cccc2c1 4%, O=c1cc(CSc2ccc(Cl)cc2)nc(N2CCOCC2)[nH]1 -11.8%, CCCc1nc2c3cnn(-c4cccc(Cl)c4)c3ncn2n1 -13.7%, Cn1c(=O)c2c(nc(OCc3cccnc3)n2Cc2ccccc2)n(C)c1=O 0%, O=C(CCCC(=O)N(CC(=O)NC1CCCC1)Cc1ccccc1Cl)Nc1ccccn1 10.7%, CC12C(=O)N(n3cnnc3)C(=O)C1C1C=CC2C1 (stereo unspecified) -18.4%, Cn1cnc2c1c(=O)n(Cc1c(Cl)cccc1Cl)c(=O)n2C 7.6%, COc1ccc(-n2c(C)nc3c(cnn3-c3ccccc3)c2=O)cc1 -8.2%, CC(=O)Nc1ccc(S(=O)(=O)N2CCCC2C(=O)O)cc1 (stereo unspecified) 10.8%, COCCn1nnnc1C(c1ccccc1Cl)N1CCN(c2ccccc2OC)CC1 (stereo unspecified) 8.5%, CC(Cc1cccs1)NC(=O)NC1CCCCC1 (stereo unspecified) 10%, CS(=O)(=O)N(CC(=O)N1CCN(c2cccc(Cl)c2)CC1)c1ccccc1 0%, O=C(CSc1nnc(-c2cccnc2)n1Cc1ccco1)c1ccc(Cl)cc1 8.1%, CCN1C(=O)/C(=C\N2CCN(c3ccccc3)CC2)SC1=S 10.1%, O=C(Nc1c(-c2ccccc2)nc2c(Br)cc(Br)cn12)c1ccco1 9.2%, Cc1ccc(C2(c3ccc(C)cc3)NC(=O)N(Cc3c(C)noc3C)C2=O)cc1 -2%, COC(=O)[C@H](C)NC(=O)Nc1ccc(OC(F)(F)F)cc1 4.2%, Cc1csc(NC(=O)CN2CCCCCC2)n1 14.8%, COc1ccc(-c2nc3n(c2Br)CCC3)cc1 0%, CCOC(=O)N1CCN(C(=O)C2CCN(S(C)(=O)=O)CC2)CC1 -0.3%, O=S(=O)(NCc1ccccn1)c1ccc(Br)s1 -2.3%, COCCNC(=O)CN(C(=O)CCC(=O)Nc1cc(C)on1)c1ccc(C)cc1C 14.4%, CN1CCN(S(=O)(=O)c2ccc(NC(=O)C3CCCO3)cc2)CC1 (stereo unspecified) 11.5%, C=CCNc1nc(C)nc(OC)n1 -2.9%, CCc1cc(=O)oc2cc(C)cc(OC(C)C(=O)O)c12 (stereo unspecified) 8.6%, O=S(=O)(O)c1nc2ccccc2n1Cc1ccc(Cl)cc1Cl 0%, CCNC(=O)CCc1nc(-c2ccc(C(C)(C)C)cc2)no1 2%, CC1(C)Oc2ccc(C(=O)N3CCOCC3)cc2N(CC(=O)Nc2ccccc2)C1=O -16.7%, COc1cccc(C2/C(=C(/O)c3ccc(F)cc3)C(=O)C(=O)N2CCN(C)C)c1 (stereo unspecified) 0.4%, Cc1cccc(N)c1SC1CCCCC1O (stereo unspecified) 9.2%, CC(C)(C)n1nnc(CCc2nnn(C(C)(C)C)n2)n1 0.3%, CCOC(=O)CSc1nnc(NC(=O)c2cccc(S(=O)(=O)N3CCCC3)c2)s1 9.6%, C=CCNc1nnc(C)c2ccccc12 15.4%, COCCNC(=O)C(C#N)c1nc2ccccc2nc1N1CCN(Cc2ccc3c(c2)OCO3)CC1 (stereo unspecified) 8.2%, CC1COC2C(O1)N(S(C)(=O)=O)CCN2S(C)(=O)=O (stereo unspecified) 3.4%, CCn1cc(C(=O)NCc2ccc(OC)cc2OC)c(=O)c2ccc(C)nc21 9.9%, Cc1cccc(NC(=O)c2ccccc2NC(=O)C(C)(C)C)n1 0.8%, Cc1cc(C)cc(NC(=O)N2CCC(NC(=O)c3ccc(F)cc3)CC2)c1 7.3%, CSc1nsc(SC)c1NC(=O)OC1CCCCC1 0%, COCc1nc2ccccc2n1Cc1ccccc1Br 1.7%, c1nnc2c3c4c(sc3ncn12)CCC4 9.7%, Cc1cc(Cl)c(S(=O)(=O)NCc2cccnc2)cc1OCC(N)=O 5.5%, O=C(O)c1ccc(NS(=O)(=O)c2cccc3nsnc23)cc1 11.8%, Cn1c(=O)[nH]c(=O)c2c1nc(Br)n2CCCCSc1nc2ccccc2o1 1.3%, CCOC(=O)c1sc(NC(=O)CSc2nnc(-c3ccco3)o2)c(C(=O)OCC)c1C 7.3%, Cc1nc(N2CCCC2C(=O)O)c2oc3ccccc3c2n1 (stereo unspecified) 10.7%, Cc1nc(NCCN)c(C#N)c2c1COC(C)(C)C2 5.7%, O=S(=O)(NCc1ccccn1)c1ccc(F)cc1 9.6%, CCN(CC)C(=O)CSc1nnc(-c2cnccn2)n1-c1ccc(C)cc1 2.9%, Cc1ccc(S(=O)(=O)Nc2ccccc2CNc2c(C)n(C)n(-c3ccccc3)c2=O)cc1 12.4%, CCC1CCCCN1C(=O)Nc1cccc(NC(=O)N2CCCCC2CC)c1 (stereo unspecified) 6.5%, Cc1ccc2nc(-c3ccccc3)cc(C(=O)O)c2c1 2.9%, COc1ccc(Cl)cc1NC(=O)C1CC(=O)N(c2ccc(F)cc2)C1 (stereo unspecified) 4.2%, CCOC(=O)Cn1c(SC)nc2sc3c(c2c1=O)CC(C)(C)OC3 11.5%, CCOC(=O)CCc1c(C)c2ccc(OCc3nn[nH]n3)c(C)c2oc1=O -5.8%, Cc1noc(C)c1CSc1nnc2ccc3ccccc3n12 12.2%, COc1ccc(CCn2c(-c3ccco3)nc3nc4ccccc4nc32)cc1OC 1.5%, Cc1cccc2cc(CN(Cc3ccc4c(c3)OCO4)Cc3nnnn3C3CCCC3)c(=O)[nH]c12 15%, COc1cc(C(=O)N(Cc2ccc(N(C)C)cc2)C2CCS(=O)(=O)C2)cc(OC)c1OC (stereo unspecified) 8%, CCOC(=O)CC1=CC(=O)Nc2ccccc2N1 2.4%, Cc1cc(C)cc(OCc2nnc(SCC(=O)OC3CCCCC3)o2)c1 -4.5%, COC(=O)c1nc(NC(=O)c2ccc(Cl)cc2)n[nH]1 1.5%, CCC1SC2=NCCN2C1(O)c1ccc(Cl)cc1 (stereo unspecified) 3.8%, CCSc1nc(=S)n(CC)c(C)c1C(C)=O 5.7%, Cc1ccc2nc(NC3=NCN(CCc4ccccc4)CN3)nc(C)c2c1 10.4%, O=C(CN(c1ccc2c(c1)OCCO2)S(=O)(=O)c1ccccc1)Nc1ccc2c(c1)OCO2 5.3%, O=S(=O)(NCC1CCCO1)c1ccc2ccccc2c1 (stereo unspecified) 8.8%, CCn1c(SCC(=O)Nc2nc3ccc(OC)cc3s2)nnc1-c1ccoc1C 1.9%, CSCC[C@H](NC(=O)NCc1cccs1)C(=O)O -0.1%, COC(=O)c1ccc(CSc2nncn2C)cc1 11%, COc1cccc(N(CC(=O)Nc2cccc(F)c2)S(C)(=O)=O)c1 0.7%, CCOP1(=O)C=C(C(C)(C)C)OC1c1ccc(F)cc1 (stereo unspecified) -0.2%, CCN1CCN(C(=O)c2ccccc2N(C)S(=O)(=O)c2ccc(C)cc2)CC1 11.4%, Nn1c(SCC(=O)NC(=O)NC2CCCC2)nnc1-c1ccccc1F 15.5%, CCCn1c(SCC(=O)c2ccc3c(c2)OCCO3)nnc1C(C)C 11.4%, O=C(Nc1cccc2c1CCCC2)C1CCN(C(=O)NC2CCCCC2)CC1 15.2%, COc1ccc2c(c1)C(C)=CC(C)(C)N2C(=O)CNCc1ccc2c(c1)OCO2 6.2%, COc1ccc(NS(=O)(=O)c2ccc(NC(=O)C(C)(C(F)(F)F)C(F)(F)F)cc2)nn1 3.4%, Cc1ccc(C(=O)CS(C)(=O)=O)cc1 -1.2%, Clc1ccc(CSc2nnc([C@@H]3CCCN3)o2)cc1 13%, COC(=O)C1C(=O)CC(C)(O)C(C(=O)OC)C1c1ccc2c(c1)OCO2 (stereo unspecified) 9.9%, CN(C)Cc1c(C#N)c2ccccc2n1C -22.9%, C=CCn1c(CC(=O)Nc2cccc(OC)c2)nnc1SCC(=O)NC1CCCCC1 -6.2%, Cc1cc(Br)ccc1NC(=O)C1CCCO1 (stereo unspecified) 0%, Cc1ccc(C(=O)CSc2nc3ccccc3c(=O)n2N)o1 6%, CCCCC(CCC(=O)Nc1ccc(C(=O)OCC)cc1)C(=O)O (stereo unspecified) 6%, Fc1cnc(N2CCOCC2)nc1NCc1ccccc1 -0.4%, CCOC(=O)CN(C(=O)CN1CCOCC1)c1ccc(Br)cc1 -1.5%, O=C(O)COc1nsnc1N1CCOCC1 10.4%, O=C1CCC(C(=O)Nc2ccc(OC(F)F)cc2)N1 (stereo unspecified) 21.3%, Cc1cccc(Cn2c(N3CCN(c4ccccc4)CC3)nc3c2c(=O)n(C)c(=O)n3C)c1 8.8%, O=C1CC(N2CCN(C(c3ccccc3)c3ccccc3)CC2)C(=O)N1 (stereo unspecified) 7.9%, COC(=O)c1ccc(N(CC(=O)NC2CCCC2)C(=O)CNC(=O)c2ccco2)cc1 0%, Cc1ccc(C)c(NC(=O)C2CCCN2C(=O)OC(C)(C)C)c1 (stereo unspecified) -3.4%, O=C(NCc1ccc(Cl)cc1)c1cc2c(nc3sccn32)s1 12.4%
